Compounds with a hit are over-represented: about 7.9% of the library has one in this group of screens.
SW480 rereplic: induces DNA re-replication in SW480 colon adenocarcinoma cells | SW480 DNA re-replication, Hoechst DNA content imaging, 48 h | Potency, µM (titrated, usually from 46.1 µM), without a hit: at the top dose re-replication activation, hits mostly activators | 1.8% of 340,000 active; note: % of control where 0% means no effect; nearly all actives have a fitted effect of over 55% in size
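Image-based read-out: total Hoechst fluorescence of nuclei (405 nm excitation, 500-530 nm emission), with hits raising the fraction of high-intensity nuclei. SW480 colon cells incubated 48 hr with compounds at 37 C.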
KB-3-1 cytotox: KB-3-1 parental cell cytotoxicity. KB-3-1 viability, CellTiter-Glo ATP luminescence, 72 h. Potency, µM (top dose mostly 46.1 µM), hits mostly cytotoxic. 1.4% of 400,000 active. AID 1347075; note: % is set by controls: 0 for no effect and ±100 for the full control effect; nearly all actives have a fitted effect of over 60% in size
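Here the drug-naive KB-3-1 line serves as comparator for MDR sub-line selectivity; cells received compound titrations, 72 h at 37 °C, then CellTiter-Glo readout.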
HT1080NT lethal: kills 2HG-producing HT-1080-NT fibrosarcoma cells; HT-1080-NT fibrosarcoma viability, CellTiter-Glo ATP luminescence, 48 h; AID 686970; 1.6% of 360,000 active; Potency, µM (series often up to 46.1 µM), without a hit: top-dose activity, negative = less viability, usual class: cytotoxic;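 note: NT is the 2HG producing partner of a matched IDH1 knockdown line; 0% = DMSO-treated cells and -100% = media-only wells without cells; nearly all actives have a fitted effect of over 55% in size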
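Viability by CellTiter-Glo luminescence after 48 h compound exposure at 37C of HT-1080-NT cells (750/well, RPMI, 5% FBS). % activity scaled between DMSO wells and medium-only wells, then curve-fitted and categorized by curve class.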
KB-V1 MDR tox: KB-V1 MDR subline cytotoxicity; Potency, µM (doses to about 46.1 µM), hits mostly cytotoxic; KB-V1 MDR cells viability, CellTiter-Glo, 72 h; 3.4% of 400,000 active; note: % is set by controls: 0 for no effect and ±100 for the full control effect; nearly all actives have a fitted effect of over 60% in size
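Cells of the MDR subline KB-V1 are plated, dosed with compound at multiple concentrations, and incubated 72 h at 37 degrees C; CellTiter-Glo is then added and luminescence read after 10 min.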
HT1080 IDH1KD tx: kills HT-1080 cells with IDH1 knockdown; HT-1080 IDH1 knockdown viability, ATP luminescence, 48 h; Potency, µM (top dose mostly 46.1 µM), for the others: at the highest dose activity, negative = toxicity, actives largely listed as cytotoxic; 2% of 360,000 active;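 note: 0% = DMSO wells and -100% = cell-free medium wells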
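Viability of IDH1-knockdown HT-1080 fibrosarcoma cells was assessed by CellTiter-Glo after 48 h at 37 °C with titrated compound; concentration-effect curves were classified by fit quality and response size.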
MCF10A rereplic: inducers of DNA re-replication in MCF 10A breast cells | MCF 10A DNA re-replication, Hoechst nuclear intensity, 48 h | 2.9% of 350,000 active | Potency, µM (top dose mostly 46.1 µM), without a hit: at the top dose activity, positive = re-replication, usual class: activators; note: % of control where 0% means no effect; nearly all actives have a fitted effect of over 50% in size
* marks the source's active call; other numbers are inactive results; i = inactive; ? = inconclusive; . = no result given. Calls come from the whole dose curve; as a rule, active = well fitted curve in the direction sought with a large enough effect; inconclusive = small, poorly fitted or top-dose-only effect, or another doubt; inactive = no such curve, though single readings can be large; an effect the other way counts as inactive or inconclusive. Potency is the fitted concentration of half-maximal effect.

SMILES	SW480 rereplic	KB-3-1 cytotox	HT1080NT lethal	KB-V1 MDR tox	HT1080 IDH1KD tx	MCF10A rereplic
O=C(c1ccccc1)c1nn(-c2ccc(Cl)cc2)c(=O)cc1C(F)(F)F	?	?	18.4µM*	18.4µM*	20.6µM*	11.6µM*
CC1Oc2ccccc2C=C1/C=N/Nc1ccc(C(=O)O)cc1 (centres undefined)	7.31µM*	i	?	i	?	23.1µM*
O=C(Nc1ccccc1)c1ccc(Cn2cc(C(F)(F)F)ccc2=O)cc1	0.7%	i	?	14.6µM*	-0.8%	13.1%
CCC(C)NC(=O)Cn1c(=O)n(CCCC(=O)NCc2ccc(C)cc2)c(=O)c2ccccc21 (centres undefined)	.	i	.	i	.	.
O=C(CCN1CCN(c2ccccc2)CC1)NNC(=O)c1cccc2ccccc12	-1.8%	i	6.7%	18.4µM*	9.6%	1.5%
N#Cc1c(NC(=O)CSc2ncn[nH]2)sc2c1CCCC2	-4.7%	?	-24.4%	?	-8.7%	?
Cc1cccc(N2CCN(C(C(=O)NCc3ccccc3)c3ccco3)CC2)c1C (centres undefined)	.	i	?	?	?	.
CCn1c2ccccc2c2nc3cc(OC)c(OC)cc3nc21	18.4µM*	?	?	2.06µM*	?	2.91µM*
CCC1CCCCN1C(=O)Cn1c(=O)n(-c2ccccc2C(F)(F)F)c(=O)c2c(C)c(C(=O)N(C)C)sc21 (centres undefined)	.	i	.	i	.	.
Cc1ccccc1N(C)C1=N[S+](=O)([O-])c2ccccc21	.	i	.	i	.	.
COC(=O)c1ccc(N2CCc3ccccc32)c([N+](=O)[O-])c1	-5.9%	i	10.1%	i	15.9%	?
COc1ccc([C@H]2CN(c3ccccc3)C(=O)[C@@H]2CC(=O)Nc2ccccc2)cc1	.	i	-0.4%	?	-0.8%	.
CCCc1ccc(C(=O)NNc2ccc(F)cc2)cc1	4.2%	?	4.11µM*	i	7.31µM*	?
CCOC(=O)C1(C)Oc2ccccc2C(C(=O)OC)=C1C(=O)OC (centres undefined)	0.0%	i	8.4%	i	0.9%	?
Cc1cccc(C)c1NC(=O)CSc1nc2ccccc2c(=O)[nH]1	-1.0%	i	6.7%	16.4µM*	-13.1%	4.9%
COc1cc2c(cc1OC)CN(c1nc(CN3CCOCC3)nc3sc4c(c13)CCCC4)CC2	8.1%	?	-12.1%	?	?	18.4µM*
CCOC(=O)C#CC(CCc1ccccc1)OS(N)(=O)=O (centres undefined)	-2.4%	i	-1.4%	i	-2.8%	5.17µM*
Cc1noc(C)c1COc1ccccc1C(=O)N1CCN(S(=O)(=O)c2ccccc2C#N)CC1	-4.8%	i	-3.4%	14.6µM*	-1.2%	3.9%
Cc1ccccc1NC(=O)c1ccc([N+](=O)[O-])o1	?	i	-25.4%	i	25.9µM*	14.6µM*
CN(C)c1ccc(/C=C/CNC[C@H]2O[C@@H](n3ccc(N)nc3=O)[C@H](O)[C@@H]2O)cc1	.	i	1.9%	i	1.5%	.
Nn1cnnc1N/N=C/c1cc(Br)cc(Br)c1O	?	?	-21.2%	2.31µM*	?	?
COc1ccccc1/C=c1/[nH]c(=O)/c(=C\c2ccccc2OC)[nH]c1=O	.	i	.	?	.	.
CCc1ccc(-n2cccc2/C=C2/C(=N)N3C(=NC2=O)SN=C3S(C)(=O)=O)cc1	0.2%	i	-10.5%	i	-9.0%	?
Cc1ccc(-c2nnc(-c3ccccc3)c(N3CCOCC3)n2)cc1	?	?	2.9%	5.8µM*	0.9%	?
O=C(O)c1ccccc1C(=O)Nc1cccc([N+](=O)[O-])c1	-1.3%	i	-3.7%	i	-0.8%	-5.6%
Cn1ccc2c(N3c4ccccc4CCc4ccccc43)cc3c(c21)C1CCC3C1 (centres undefined)	.	?	?	i	?	.
